Shown are actives, neighbours in structure and some others; about 4.3% of the full set was active somewhere.
PfHsp40 yeast = restores yeast growth despite PfHsp40 toxicity; AID 504582; 340,000 tested, 0.68% active; S. cerevisiae expressing PfHsp40, growth rescue, ATP luminescence; growth rescue, % at 12.5 µM; in the data active = growth rescue above about 28%, passing the limit was not always enough; inconclusive = no clear call, values can overlap the other calls;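 note: yeast W303a lacking pdr1 and pdr3 grown in galactose medium; growth measured after three days at 30 °C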
Autofluor counter = counter-screen for toxin protease inhibitors: compound fluorescence. compound autofluorescence counterscreen, microsphere flow cytometry; stronger effect = higher value. fluorescence intensity (test concentration not listed). 360,000 tested, 3.1% active; in the data active = fluorescence intensity above about 16000; inconclusive = no clear call, values can overlap the other calls
BoNT A protease = blocks Botulinum neurotoxin A light chain protease. 360,000 tested, 0.17% active. multiplex microsphere protease substrate cleavage, flow cytometry. inhibition, % at 10 µM
BoNT F protease = inhibitors of Botulinum neurotoxin F light chain protease; Multiplex microsphere protease cleavage assay, flow cytometry; inhibition, % at 10 µM; 360,000 tested, 0.22% active; AID 588497; in the data active = inhibition above about 35%, passing the limit was not always enough; inconclusive = no clear call, values can overlap the other calls
Anthrax LF prot = anthrax lethal factor protease inhibition; 360,000 tested, 0.12% active; multiplex microsphere protease cleavage assay, LF; AID 588501; inhibition, % at 10 µM
Target sequence (P15917 whole entry, looked up): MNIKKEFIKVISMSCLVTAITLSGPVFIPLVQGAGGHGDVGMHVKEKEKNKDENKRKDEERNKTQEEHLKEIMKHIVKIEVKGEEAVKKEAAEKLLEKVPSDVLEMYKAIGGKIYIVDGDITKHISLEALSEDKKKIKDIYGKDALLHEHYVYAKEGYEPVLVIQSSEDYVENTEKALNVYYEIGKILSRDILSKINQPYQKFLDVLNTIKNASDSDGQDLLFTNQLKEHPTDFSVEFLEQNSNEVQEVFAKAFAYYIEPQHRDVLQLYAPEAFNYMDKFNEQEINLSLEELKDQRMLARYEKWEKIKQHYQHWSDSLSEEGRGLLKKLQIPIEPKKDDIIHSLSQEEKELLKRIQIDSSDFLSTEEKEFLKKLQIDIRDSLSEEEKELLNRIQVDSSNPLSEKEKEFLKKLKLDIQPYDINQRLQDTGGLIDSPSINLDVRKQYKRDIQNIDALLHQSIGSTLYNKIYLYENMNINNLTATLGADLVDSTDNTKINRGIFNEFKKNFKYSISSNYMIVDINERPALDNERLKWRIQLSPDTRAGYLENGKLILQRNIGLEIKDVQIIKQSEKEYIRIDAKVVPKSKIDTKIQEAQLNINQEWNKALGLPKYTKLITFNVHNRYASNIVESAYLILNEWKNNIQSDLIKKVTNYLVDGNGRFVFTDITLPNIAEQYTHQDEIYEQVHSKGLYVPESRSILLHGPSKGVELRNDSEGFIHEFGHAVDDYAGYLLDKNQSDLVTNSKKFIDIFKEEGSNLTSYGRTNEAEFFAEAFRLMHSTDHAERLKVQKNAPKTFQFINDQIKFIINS
MazEF act = increases E. coli MazEF RNase cleavage of RNA | FAM/BHQ RNA-DNA oligo cleavage fluorescence, 5 h | activation, % at 20 µM | 350,000 tested, 0.32% active | AID 504720; in the data active = activation above about 50%
A number is an active result. Cut-off read from the data, not from the text of the source, unless noted: active = inhibition above about 30%; inconclusive = no clear call, values can overlap the other calls; inactive = below that.

`Cc1nnc(SCC(=O)N2CCOCC2)s1` gave PfHsp40 yeast inactive, Autofluor counter 19625, BoNT A protease inconclusive, BoNT F protease inactive, Anthrax LF prot inactive and MazEF act inactive.
For O=C(CSc1nc2ccccc2c(=O)n1NC(=O)Cc1ccccc1)NCc1ccco1 the results were PfHsp40 yeast inactive, Autofluor counter inconclusive, BoNT A protease inactive, BoNT F protease inactive, Anthrax LF prot inactive and MazEF act inactive.
For COc1ccc2c(c1)OC[C@H]1[C@H]2N2C(=O)c3cc(OC)ccc3NC(=O)[C@@]2(C)[C@H]1c1ccccc1 the results were PfHsp40 yeast 116.5, Autofluor counter inactive, BoNT A protease inactive, BoNT F protease inactive, Anthrax LF prot inactive and MazEF act inactive.
Screening COc1ccc(C(O)P(=O)(OC2CCCCC2)c2ccc(N(C)C)cc2)cc1OC (stereo not drawn) returned PfHsp40 yeast inactive, Autofluor counter 22879, BoNT A protease inactive, BoNT F protease inactive, Anthrax LF prot inactive and MazEF act inactive.
Cc1c(C(=O)NCc2cccnc2)oc2ccccc12 was read as PfHsp40 yeast inactive, Autofluor counter 23977, BoNT A protease inactive, BoNT F protease inactive, Anthrax LF prot inactive and MazEF act inactive.
Screening O=S(=O)(c1ccc(Oc2ccc(F)c(Cl)c2)nc1)N1CCOCC1 returned PfHsp40 yeast inactive, Autofluor counter inactive, BoNT A protease inactive, BoNT F protease inactive, Anthrax LF prot inactive and MazEF act inactive.
COC(=O)COc1ccc2c(-c3ccc(OC)cc3)cc(=O)oc2c1 was read as PfHsp40 yeast inactive, Autofluor counter inactive, BoNT A protease inactive, BoNT F protease inactive, Anthrax LF prot inactive and MazEF act inactive.
For CC1CCN(S(=O)(=O)c2ccc(NC(=O)Cc3cccs3)cc2)CC1 the results were PfHsp40 yeast inactive, Autofluor counter 20322, BoNT A protease inactive, BoNT F protease inactive, Anthrax LF prot inactive and MazEF act inactive.
`COc1ccc(-c2cc(=O)oc3cc(OCc4nn[nH]n4)ccc23)cc1` gave PfHsp40 yeast inactive, Autofluor counter 16695, BoNT A protease inactive, BoNT F protease inactive, Anthrax LF prot inactive and MazEF act inactive.
Screening O=C(COC(=O)Cc1ccccc1F)Nc1ccc(F)cc1F returned PfHsp40 yeast inactive, Autofluor counter inactive, BoNT A protease inactive, BoNT F protease inactive, Anthrax LF prot inactive and MazEF act inactive.
COc1cccc(N(C(=O)Cn2nnc(-c3cccs3)n2)C(C(=O)NC2CCCCC2)c2ccncc2)c1 (stereo not drawn) was read as PfHsp40 yeast inactive, Autofluor counter inactive, BoNT A protease inactive, BoNT F protease inactive, Anthrax LF prot inactive and MazEF act inactive.
CCC(=O)N1c2ccc(S(=O)(=O)N3CCOCC3)cc2CC1C (stereo not drawn) was read as PfHsp40 yeast inactive, Autofluor counter inactive, BoNT A protease inactive, BoNT F protease inactive, Anthrax LF prot inactive and MazEF act inactive.
COc1ccc(C(=O)NNC(=S)NC(=O)c2ccco2)cc1 was read as PfHsp40 yeast inactive, Autofluor counter inactive, BoNT A protease inactive, BoNT F protease inactive, Anthrax LF prot inactive and MazEF act inactive.
For COc1ccc(OCC(=O)N2CCN(c3nnc(-c4ccc(C)cc4)c4ccccc34)CC2)cc1 the results were PfHsp40 yeast inactive, Autofluor counter inactive, BoNT A protease inactive, BoNT F protease inconclusive, Anthrax LF prot inactive and MazEF act inactive.
Cc1cc(C)c(S(=O)(=O)N2C[C@H]3CON(C)[C@H]3C[C@H]2c2ccc(N3CCCCC3)cc2)c(C)c1 was read as Autofluor counter 34680, BoNT A protease inactive, BoNT F protease inactive and Anthrax LF prot inactive.
CC(C)(C)OC(=O)n1cc(/C=N/NC(=O)c2ccco2)c2ccccc21 was read as PfHsp40 yeast inactive, Autofluor counter inactive, BoNT A protease inactive, BoNT F protease inactive, Anthrax LF prot inactive and MazEF act inactive.
Cc1c(C(=O)Nc2ccncc2)oc2ccccc12 was read as PfHsp40 yeast inactive, Autofluor counter inactive, BoNT A protease inactive, BoNT F protease inactive, Anthrax LF prot inactive and MazEF act inactive.
`CCCn1c(N)c(N(CCOC)C(=O)/C=C/c2ccc(C(=O)OC)cc2)c(=O)[nH]c1=O` gave PfHsp40 yeast inactive, Autofluor counter inactive, BoNT A protease inactive, BoNT F protease inactive, Anthrax LF prot inactive and MazEF act inactive.
`Cc1sc2ncnc(OCC(=O)N3CC(=O)Nc4ccccc43)c2c1C` gave PfHsp40 yeast inactive, Autofluor counter inactive, BoNT A protease inactive, BoNT F protease inactive, Anthrax LF prot inactive and MazEF act inactive.
`CC(=O)Nc1cccc(-n2nnc(SCC(=O)Nc3ccc(F)c(Cl)c3)n2)c1` gave PfHsp40 yeast inactive, Autofluor counter 16932, BoNT A protease inactive, BoNT F protease inactive, Anthrax LF prot inactive and MazEF act inactive.
`CN1/C(=C/C2CC(=O)N(c3cccc4ccccc34)C2=O)C(C)(C)c2ccccc21` (stereo not drawn) gave PfHsp40 yeast inactive, Autofluor counter 20679, BoNT A protease inactive, BoNT F protease inactive, Anthrax LF prot inactive and MazEF act inactive.
COCCn1cc(C(=S)N2CCOCC2)c2ccccc21 was read as PfHsp40 yeast inactive, Autofluor counter 22910, BoNT A protease inactive, BoNT F protease inactive, Anthrax LF prot inactive and MazEF act inactive.
Screening O=C(CN1CCN(Cc2ccc(Cl)cc2)C1=O)NCCCN1CCOCC1 returned PfHsp40 yeast inactive, Autofluor counter inactive, BoNT A protease inactive, BoNT F protease inactive, Anthrax LF prot inactive and MazEF act inactive.
`Cc1nn(-c2ccc(N3CCCCC3)nn2)c(C)c1CCC(=O)Nc1cc(F)ccc1F` gave PfHsp40 yeast inactive, Autofluor counter inactive, BoNT A protease inactive, BoNT F protease inactive, Anthrax LF prot inactive and MazEF act inactive.
`O=C(COC(=O)c1cccnc1)c1ccc(Cl)cc1` gave PfHsp40 yeast inactive, Autofluor counter 19665, BoNT A protease inactive, BoNT F protease inactive, Anthrax LF prot inactive and MazEF act inactive.
Screening CCOc1ccccc1N1CCN(Cc2ccc(Br)s2)CC1 returned PfHsp40 yeast inactive, Autofluor counter inactive, BoNT A protease inactive, BoNT F protease inactive, Anthrax LF prot inactive and MazEF act inactive.
Screening COc1ccc(-n2cc(-c3ccccc3)c3c(N4CCN(CCO)CC4)ncnc32)cc1 returned PfHsp40 yeast inactive, Autofluor counter 20444, BoNT A protease inactive, BoNT F protease inactive, Anthrax LF prot inactive and MazEF act inactive.
`CN1C(=O)C(C)(C)c2cc(S(=O)(=O)N3CCN(c4cccc(Cl)c4)CC3)ccc21` gave PfHsp40 yeast inactive, Autofluor counter inactive, BoNT A protease inactive, BoNT F protease inactive, Anthrax LF prot inactive and MazEF act inactive.
Screening CCOC(=O)C1=C(c2ccccc2)NC(SCC(N)=O)=C(C#N)C1c1cccnc1 (stereo not drawn) returned PfHsp40 yeast inactive, Autofluor counter 19434, BoNT A protease inactive, BoNT F protease inactive, Anthrax LF prot inactive and MazEF act inactive.
For CCOC(=O)c1cc(NC(=O)c2ccoc2C)cc(C(=O)OCC)c1 the results were PfHsp40 yeast inactive, Autofluor counter 23038, BoNT A protease inconclusive, BoNT F protease inactive, Anthrax LF prot inactive and MazEF act inactive.
CCN1C(=O)/C(=C/N2CCc3ccccc3C2)SC1=S was read as PfHsp40 yeast inactive, Autofluor counter 16177, BoNT A protease inactive, BoNT F protease inconclusive, Anthrax LF prot inactive and MazEF act inactive.
